40 molecules from PubChem BioAssay (Tox21) can be followed below.

Each structure is given as a SMILES string. Records with an inconclusive call do not appear. A call without a number means that no potency is given here. The source made the active and inactive calls. Calls come from the whole dose curve; as a rule, active = well fitted inhibition curve with a large enough effect in the signal ratio in the repeat runs (not every such curve was filed as active); inconclusive = weak or mixed curves; inactive = flat fitted curve, though single readings scatter; the % refers to the signal ratio.
Potency is the fitted concentration of half-maximal effect.

Sequence of Progesterone receptor (Homo sapiens) (P06401 whole entry, looked up): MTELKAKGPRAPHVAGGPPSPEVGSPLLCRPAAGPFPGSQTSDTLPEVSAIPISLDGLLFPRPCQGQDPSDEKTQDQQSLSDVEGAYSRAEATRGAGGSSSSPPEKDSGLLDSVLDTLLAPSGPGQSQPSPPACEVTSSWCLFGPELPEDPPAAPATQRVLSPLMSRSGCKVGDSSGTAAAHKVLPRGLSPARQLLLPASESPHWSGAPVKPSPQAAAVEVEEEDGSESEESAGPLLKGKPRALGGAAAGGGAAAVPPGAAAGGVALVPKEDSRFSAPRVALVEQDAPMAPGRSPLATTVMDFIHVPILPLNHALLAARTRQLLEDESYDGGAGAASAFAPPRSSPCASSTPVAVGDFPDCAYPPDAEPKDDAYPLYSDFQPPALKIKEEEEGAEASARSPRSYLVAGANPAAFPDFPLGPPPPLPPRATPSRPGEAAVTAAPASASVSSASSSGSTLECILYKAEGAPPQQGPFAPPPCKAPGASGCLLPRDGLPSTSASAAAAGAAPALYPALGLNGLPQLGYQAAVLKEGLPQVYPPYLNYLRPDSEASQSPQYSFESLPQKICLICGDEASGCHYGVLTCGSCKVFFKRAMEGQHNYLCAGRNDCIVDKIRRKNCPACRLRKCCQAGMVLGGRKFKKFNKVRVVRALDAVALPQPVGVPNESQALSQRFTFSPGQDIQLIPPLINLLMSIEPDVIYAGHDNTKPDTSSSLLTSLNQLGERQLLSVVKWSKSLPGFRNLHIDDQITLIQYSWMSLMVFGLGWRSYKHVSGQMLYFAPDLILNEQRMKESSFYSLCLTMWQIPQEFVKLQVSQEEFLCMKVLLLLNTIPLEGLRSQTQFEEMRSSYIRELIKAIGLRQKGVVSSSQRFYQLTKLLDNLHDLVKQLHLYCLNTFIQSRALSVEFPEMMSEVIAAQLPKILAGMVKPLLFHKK

In this experiment the target is Progesterone receptor (Homo sapiens) (UniProt P06401). Kind of experiment: qHTS assay to identify small molecule antagonists of the progesterone receptor (PR) signaling pathway (AID 1346795). The settings on record: PR-UAS-bla HEK293T, beta-lactamase FRET ratio, 16 h; series mostly up to 92.4 µM. The text has this:
National Center for Advancing Translational Sciences [NCATS]
NIH Chemical Genomics Center [NCGC]
U.S. Environmental Protection Agency [EPA]
National Institutes of Environmental Health Sciences [NIEHS]
National Toxicology Program [NTP]
U.S. Food and Drug Administration [FDA]
Progesterone receptor (PR), a nuclear hormone receptor, plays an important role in development, metabolic homeostasis and reproduction. […] Endocrine disrupting chemicals (EDCs) and their interactions with steroid hormone receptors like PR causes disruption of normal endocrine function. To identify the compounds that inhibit PR signaling, a PR-UAS-bla GripTite cell line i.e. PR-UAS-bla HEK293T (Invitrogen, Carlsbad, CA, USA) containing a beta-lactamase reporter gene under the control of an Upstream Activator Sequence (UAS) was used to screen Tox21 10K compound library.
Tox21 Assay Protocol Summary:
PR-UAS-bla HEK293T cells were dispensed at 3,000 cells/4 uL of assay medium containing 2% charcoal stripped FBS per well into black wall/clear-bottom 1536-well plates using a Multidrop Combi (ThermoFisher Scientific, Waltham, MA) dispenser. After the assay plates were incubated at a 37C and 5% CO2 for 6 hr, 23 nL of compounds dissolved in DMSO, positive controls or DMSO only was transferred to the assay plate by a Pintool station (Kalypsys, San Diego, CA), followed by addition of 1 uL (1nM as final concentration) of Promegestone (R5020) in assay medium using a BioRAPTR FRD (Flying Reagent Dispenser, Aurora Discovery, San Diego, CA). The plates were incubated at 37C and 5% CO2 for 16 hr. Then 1 uL of LiveBLAzer B/G FRET substrate was added using a FRD. After the plates were incubated at room temperature for 2 hours, fluorescence intensity was measured by an Envision plate reader (PerkinElmer, Shelton, CT).
A general note: qHTS replaces the single test concentration by a dilution series.
As for `COC[C@H](c1ccc(C(F)(F)F)cc1)N1CCN(C2(C)CCN(C(=O)c3c(C)ncnc3C)CC2)C[C@H]1C`, the Potency result is “inactive”. `CCC(C(=O)NC(N)=O)c1ccccc1` (stereo not given): the Potency result is “inactive”. For `CC(C)CCCC(C)NCCC(C)C` (stereo not given), the Potency entry is “inactive”. Regarding `Nc1ccc2cc(S(=O)(=O)O)ccc2c1`, the Potency result is “inactive”.

As for `CC(C)=CCC/C(C)=C/C(=O)O`, the Potency entry is “inactive”. Take `NCCNC(=O)c1ccc(Cl)cn1`: the Potency entry was “inactive”. On to `O=c1[nH]c(=O)n([C@H]2O[C@H](CO)[C@@H](O)[C@@H]2O)cc1/C=C\Br`, for which the Potency entry is “inactive”. Regarding `C=C(C)C(=O)OCCC(C)OC(=O)C(=C)C` (stereo not given), the Potency result was “inactive”. As for `N[C@@H](CS)C(=O)O`, the Potency entry was “inactive”. As to `CCC(=O)Nc1cccc(N)c1`, the Potency result is “inactive”.

Turning to `Cc1cc(C)cc(OCC2CNC(=O)O2)c1` (stereo not given), the Potency result was “inactive”. Take `CC/C=C\CCCCO`: the Potency entry was “inactive”. As to `CCCC=O`, the Potency entry is “inactive”. As to `CC(C)(C)C(=O)/C=C/c1ccc(Cl)cc1`, the Potency entry was “inactive”. As to `COc1cc(O)cc(O)c1`, the Potency entry is “inactive”.

For the molecule `CCCCCCOC(=O)CC(CC(=O)OCCCCCC)(OC(=O)CCC)C(=O)OCCCCCC`, the Potency entry is “inactive”.

As to `Nc1nc2c(ncn2CCC(CO)CO)c(=O)[nH]1`, the Potency entry is “inactive”. With `C#CC(O)C(CC)CCCC` (stereo not given), the Potency entry is “inactive”. With `O=C1CC2(CCCC2)CC(=O)N1` the entry was “inactive”; with `O=c1[nH]c2ccccc2c(=O)n1CCCl`, “inactive”; with `COc1cc(C)cc(O)c1`, “inactive”. As for `CC(C)CCCC(C)CCCC(C)CCCCC(C)CCCC(C)CCCC(C)C` (stereo not given), the Potency result is “inactive”. Take `CC(C=O)Cc1ccc(C(C)C)cc1` (stereo not given): the Potency result was “inactive”. On to `CCCCN(CCO)CCO`, for which the Potency result was “inactive”. With `OCCN1C[C@H](O)[C@@H](O)[C@H](O)[C@H]1CO`, the Potency entry was “inactive”. The same measure for `CCCCCOC(=O)Nc1nc(=O)n([C@@H]2O[C@H](C)[C@@H](O)[C@H]2O)cc1F`: “inactive”. With `CC(C)c1cccc(C(C)C)c1N`, the Potency result is “inactive”. As to `Nc1cc(C(Cl)=C(Cl)Cl)c(S(N)(=O)=O)cc1S(N)(=O)=O`, the Potency result is “inactive”. Take `COc1ccc(COC=O)cc1`: the Potency entry is “inactive”. The same measure for `CCN1CCN(c2cc3c(cc2F)c(=O)c(C(=O)O)cn3C2CC2)CC1`: “inactive”; for `C=C(C)[C@H]1CC=C(C)CC1`: “inactive”; for `CCN(CC)C(=O)c1ccc(O)c(OC)c1`: “inactive”. With `CCn1c(=O)c2c(nc(/C=C/c3ccc(OC)c(OC)c3)n2C)n(CC)c1=O`, the Potency entry was “inactive”.

`C(=C(c1ccccc1)c1ccccc1)c1ccccc1`: the Potency was 12.2 µM (active). `Oc1ccc2c(c1)OC[C@@H](N1CCC(O)(c3ccc(F)cc3)CC1)[C@H]2O`: the Potency was 10.6 µM (active). With `O=[N+]([O-])c1ccc(Oc2ccc([N+](=O)[O-])cc2)cc1` the figure was 3.94 µM (active); with `O=C1C(CCS(=O)c2ccccc2)C(=O)N(c2ccccc2)N1c1ccccc1` (stereo not given), “inactive”. With `CC(C)(C)N(CCO)CCO` the entry was “inactive”; with `CC(CCO)CCCC(C)(C)O` (stereo not given), “inactive”. With `CCC(C)OC(=O)N1CCCCC1CCO` (stereo not given) the entry was “inactive”.
